This note sets out measurements from paper PMC4336329 (PLoS ONE, 2015).

Out of some 310,000 compounds screened, about 14,000 (4.5%) showed an effect of 50% or more. Effects have a minus sign here. Shown is part of a subset that was picked to be rich in strong results.
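Further: peak tail current of the secondary pulse compared with the same well before compound.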

For this assay, the target named is human ether-à-go-go-related gene (hERG) potassium channel (human, UniProt Q12809). Kind of assay: primary screen, population patch clamp on CHO cells stably expressing hERG; higher = less effect of the substance.
human ether-à-go-go-related gene (hERG) potassium channel, sequence (Q12809 whole entry, looked up): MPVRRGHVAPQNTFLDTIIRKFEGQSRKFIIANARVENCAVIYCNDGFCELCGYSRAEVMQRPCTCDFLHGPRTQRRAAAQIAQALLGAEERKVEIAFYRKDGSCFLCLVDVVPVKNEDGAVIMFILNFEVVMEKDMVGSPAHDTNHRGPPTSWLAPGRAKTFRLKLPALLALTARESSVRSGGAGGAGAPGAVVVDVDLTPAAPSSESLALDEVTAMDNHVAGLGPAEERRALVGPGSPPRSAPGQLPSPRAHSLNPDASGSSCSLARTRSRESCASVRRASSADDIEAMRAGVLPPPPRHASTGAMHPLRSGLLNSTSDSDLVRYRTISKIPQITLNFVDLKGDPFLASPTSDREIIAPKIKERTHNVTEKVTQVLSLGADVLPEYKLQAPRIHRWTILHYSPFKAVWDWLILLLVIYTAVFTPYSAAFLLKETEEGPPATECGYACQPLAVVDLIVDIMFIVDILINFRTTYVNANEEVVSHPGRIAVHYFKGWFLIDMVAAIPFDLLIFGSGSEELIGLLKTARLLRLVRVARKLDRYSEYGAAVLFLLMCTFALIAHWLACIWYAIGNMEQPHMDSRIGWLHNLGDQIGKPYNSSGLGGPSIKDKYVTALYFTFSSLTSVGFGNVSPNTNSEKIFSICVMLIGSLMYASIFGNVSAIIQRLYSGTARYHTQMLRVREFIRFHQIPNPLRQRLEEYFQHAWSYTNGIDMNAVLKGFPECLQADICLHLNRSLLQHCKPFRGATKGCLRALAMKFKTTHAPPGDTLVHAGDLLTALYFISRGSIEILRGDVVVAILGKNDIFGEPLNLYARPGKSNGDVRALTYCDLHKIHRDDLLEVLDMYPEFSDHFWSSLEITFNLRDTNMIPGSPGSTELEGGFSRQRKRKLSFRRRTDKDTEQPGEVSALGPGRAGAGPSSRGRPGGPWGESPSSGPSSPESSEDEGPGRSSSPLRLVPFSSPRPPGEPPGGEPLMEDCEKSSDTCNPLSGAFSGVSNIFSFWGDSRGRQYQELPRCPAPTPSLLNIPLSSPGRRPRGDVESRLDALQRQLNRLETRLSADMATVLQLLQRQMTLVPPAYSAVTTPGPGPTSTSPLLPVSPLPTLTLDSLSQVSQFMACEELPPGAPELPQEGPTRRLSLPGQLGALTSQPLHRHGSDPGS
In the case of `Cc1cccc(C(=O)NNC(=O)c2ccc(Br)cc2)c1`, the “hERG current change (%, negative = inhibition) at 10uM” value came out at 4.62%. With `N=c1c(-c2nc3ccccc3[nH]2)cc(C(=O)c2cccs2)nn1-c1ccc(Cl)cc1` the figure was 8.51%; with `COc1ccc(OC)c(NC(=O)C2CCCN(S(=O)(=O)c3c(C)noc3C)C2)c1` (stereo not shown), -16.8%; with `Cc1ccc(S(=O)(=O)c2cc3c(=O)n4ccccc4nc3n(C3CCCCC3)c2=N)cc1`, -5.93%. With `Cn1c(CN2CCCC2)nc2cc(NC(=O)COc3ccc(Cl)cc3)ccc21` the figure was -69.2%. With `O=C(OCC(=O)N1CCCC1)c1ccc(NS(=O)(=O)c2cccs2)cc1O` the figure was 17.1%; with `COc1ccc(Cl)cc1NC(=O)CN(C)C(=O)c1ccc(OCc2ccccc2)c(OC)c1`, 6.49%; with `O=C(CSc1ncnc2c1oc1ccccc12)Nc1cccc(C(F)(F)F)c1`, 11%. With `COc1cc(C(=O)OCCN2CCOCC2)cc(OC)c1OC`, the “hERG current change (%, negative = inhibition) at 10uM” value was -5.95%.

Turning to `Cc1cccc(Oc2coc3cc(OC(=O)c4cncc(Br)c4)ccc3c2=O)c1`, the “hERG current change (%, negative = inhibition) at 10uM” value is given as -5.03%. With `O=C(Nc1ccc(S(=O)(=O)Nc2nccs2)cc1)C1CC(=O)N(c2ccc(Cl)cc2)C1` (stereo not shown) the figure was 0.55%; with `CC(CNC(=O)c1ccc(OC2CCN(Cc3ccccn3)CC2)cc1)c1ccccc1` (stereo not shown), -76.5%. With `c1ccc(Nc2ncnc3sc4c(c23)CCC4)cc1` the figure was 0.132%. With `N#Cc1ccc(C(=O)N2CCN(S(=O)(=O)c3ccc(Cl)s3)CC2)cc1` the figure was -49.9%; with `CCC(C)NC(=O)CNC(=S)N(CCCN1CCOCC1)Cc1cccs1` (stereo not shown), -14.4%.

Turning to `O=C(CSc1nnnn1-c1cccc2ccccc12)Nc1ccc(N2CCOCC2)c(Cl)c1`, the “hERG current change (%, negative = inhibition) at 10uM” value was 2.68%. With `COc1ccc(C(CNC(=O)c2ccc(OC)c(S(=O)(=O)N3CCCC3)c2)N2CCCC2)cc1` (stereo not shown) the figure was 9.12%. With `CC(C)(C)NC(=O)COC(=O)c1cc(S(=O)(=O)N2CCCCC2)ccc1N1CCOCC1` the figure was -6.23%.

As for `COc1ccc(-c2[nH]nc3c2C(c2ccccc2OC(=O)N2CCOCC2)C(C#N)=C(N)O3)cc1` (stereo not shown), the “hERG current change (%, negative = inhibition) at 10uM” value was 4.69%. The same measure for `Cc1onc(-c2ccccc2)c1C(=O)NCc1ccccc1F`: 7.62%; for `CCOc1ccc(NC(=O)CSc2nnc(CCNC(=O)c3ccc(OC)cc3)n2CC)cc1`: -26.7%; for `O=C(C[n+]1ccccc1)N1c2ccccc2Sc2ccccc21.[Cl-]`: 20.7%. The same measure for `COc1ccc(C)cc1N/C(N)=N/c1nc(C)cc(C)n1`: -74.4%; for `COc1ccc(C2C=C(c3ccc(Cl)cc3)Nc3nc(NC(C)=O)nn32)cc1` (stereo not shown): -39.7%. With `COc1cccc(CN(C)C(=O)c2cccc(OCc3ccccc3)c2)c1` the figure was 13.1%; with `COc1ccc2oc(C(=O)NN3C(C)CCCC3C)c(C)c2c1` (stereo not shown), 16.1%. Consider `CCOc1ccc(S(=O)(=O)N(CC)CC(=O)N2CCOCC2)cc1C`, for which the “hERG current change (%, negative = inhibition) at 10uM” value was found to be 6.73%. The same measure for `CCOC(=O)N1CCN(C(=O)C2CCCN(S(=O)(=O)c3ccc(F)cc3)C2)CC1` (stereo not shown): -10.1%. The same measure for `COC(=O)c1ccccc1NC(=O)CN1CCC(C)CC1`: 9.3%. In the case of `COc1ccc(/C=N/NC(=O)CN2CCN(Cc3ccccc3)CC2)cc1Br`, the “hERG current change (%, negative = inhibition) at 10uM” value is -68%.

Take `CC(=O)n1cc(N(C(=O)CCl)c2ccc([N+](=O)[O-])cc2)c2ccccc21`: the “hERG current change (%, negative = inhibition) at 10uM” value is recorded as -57.1%.

For `CCOC(=O)N1CCC(NC(=O)c2cccc3c2C(=O)N(c2ccc(OC)cc2)C3)CC1`, the “hERG current change (%, negative = inhibition) at 10uM” value is listed as -58.3%. The same measure for `Cc1ccc(CCNC(=O)C2CCCN(C(=O)N(C)C)C2)cc1` (stereo not shown): 8.01%; for `CCOC(=O)CSc1nnc([C@H](Cc2ccccc2)NC(=O)OC(C)(C)C)o1`: -14.3%; for `CCN(CC)c1ccc(NC(=O)CSc2nnc(N)s2)cc1C`: 2.78%. With `CCc1cc(=O)oc2cc(OC(C)C(=O)NCCCn3ccnc3)ccc12` (stereo not shown), the “hERG current change (%, negative = inhibition) at 10uM” value is 9.41%. The same measure for `C=CCCC1(C)C(=O)N(c2ccccc2)c2ccccc21` (stereo not shown): -3.56%; for `CCN(CC)c1ccc(CNc2nc3ccccc3n2CCN2CCCCC2)cc1`: -74.5%; for `CN1CCN(CCc2nc3cc(NC(=O)COc4ccc(Cl)cc4)ccc3n2C)CC1`: -61%.

Consider `O=c1[nH]nc(CNc2ccc(O)cc2)c2ccccc12`, for which the “hERG current change (%, negative = inhibition) at 10uM” value is -6.61%. `CCOC(=O)C1CCN(C(=O)/C(=C/c2ccccc2)NC(=O)c2ccccc2)CC1`: the “hERG current change (%, negative = inhibition) at 10uM” value is -30%. The same measure for `CCSc1ccc2nnc(-c3cccc(F)c3)n2n1`: -33.6%; for `Cc1cc(=O)oc2cc(OCCSCCN3CCCCC3)ccc12`: -16.5%; for `O=C(O)C(NS(=O)(=O)c1cccc2nsnc12)c1ccccc1` (stereo not shown): 16.1%. The same measure for `COc1ccc(C(=O)N/C(=C\c2ccc([N+](=O)[O-])cc2)C(=O)NC(CCSC)C(=O)O)cc1` (stereo not shown): 9.2%; for `COC(=O)c1cc2c(ccn2-c2ccc(F)cc2)n1CC(=O)OC(C)C`: 27.3%.
